From PubChem BioAssay
The list is not random: actives were taken first. Their share in the collection is about 3.5%.
TEAD-YAP inh = TEAD-YAP interaction inhibition, primary screen, TEAD-YAP interaction inhibitor project, luminescence, HEK-TIYL cells; TEAD-Gal4/YAP UAS-luciferase luminescence; inhibition, % at 9.12 µM; 1.4% of 640,000 active; AID 1259422, 2018; in the data active = inhibition above about 32%;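 also: 0% = median of test compound wells and 100% = reference inhibitor wells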
MITF inh = MITF inhibitors, primary screen, biochemical, AlphaScreen, human; Microphthalmia-associated transcription factor (Homo sapiens), O75030; AlphaScreen MITF homodimerization, bead proximity signal; inhibition, % at 2.6 µM; 0.91% of 650,000 active; AID 1259374, 2018; in the data active = inhibition above about 50%;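 also: 0% = vehicle wells with protein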
FBW7 activator = FBW7 E3 ligase activators, primary screen, biochemical, AlphaScreen, human | F-box/WD repeat-containing protein 7 (Homo sapiens), Q969H0 | AlphaScreen FBW7–phospho-cyclin E peptide binding, activator screen | normalized activity (activation), % at 26.1 µM | 0.13% of 650,000 active | AID 1259310, 2017; in the data active = normalized activity above about 1.9%;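 also: purified mutant Fbw7 with reduced substrate affinity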
GPR151 activ = activators of human GPR151, primary screen, cell-based, PathHunter beta-arrestin, luminescence. G-protein coupled receptor 151 (Homo sapiens), Q8TDV0. PathHunter beta-arrestin GPR151 cells. activation, % at 11.2 µM. 1% of 650,000 active; in the data active = activation above about 4.9%;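 also: 0% = median of compound wells and 100% = cells with positive control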
Target sequence (Q8TDV0 whole entry, looked up): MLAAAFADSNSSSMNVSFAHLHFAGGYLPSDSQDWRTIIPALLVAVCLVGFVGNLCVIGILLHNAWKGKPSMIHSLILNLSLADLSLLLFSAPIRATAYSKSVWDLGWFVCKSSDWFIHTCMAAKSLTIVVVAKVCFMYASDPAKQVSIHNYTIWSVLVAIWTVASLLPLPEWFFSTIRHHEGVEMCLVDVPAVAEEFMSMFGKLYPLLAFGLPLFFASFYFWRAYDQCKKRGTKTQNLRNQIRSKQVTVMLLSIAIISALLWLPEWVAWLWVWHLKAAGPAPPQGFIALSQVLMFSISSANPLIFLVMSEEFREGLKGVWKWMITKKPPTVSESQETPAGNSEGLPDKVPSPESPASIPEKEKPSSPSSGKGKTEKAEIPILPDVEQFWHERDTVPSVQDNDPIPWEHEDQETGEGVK
MITF confirm = MITF inhibitors, retest of hits, confirmation, biochemical, AlphaScreen, triplicate; shares compounds with MITF inh; AlphaScreen MITF homodimerization, biotin/His-MITF beads; inhibition, % at 2.6 µM; 16% of 4,700 active;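 active = inhibition above a cutoff derived from the DMSO control wells, cut at about 28% in these data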;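 also: 0% = MITF dimer wells with DMSO only; inhibitors lower the bead chemiluminescence by keeping MITF from dimerizing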
AS interf DR = AlphaScreen optical interference compounds, dose response, counter-screen, biochemical, HTS | shares compounds with MITF inh | AlphaScreen optical interference counterscreen, cell-free | IC50, µM | 6% of 480 active | AID 1259373, 2018; call rule not given here
AlphaScreen intf2 = AlphaScreen optical interference compounds, counter-screen for MITF inhibitor project, biochemical, triplicate. LysRS AlphaScreen counterscreen, signal interference. shares compounds with MITF inh. 7.6% of 4,700 active. inhibition, % at 2.6 µM. AID 1259376, 2018;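 active = inhibition above a cutoff derived from the DMSO control wells, cut at about 30% in these data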
Active calls of the source: *; . = no result given; ! = not confirmed by another sample.

SMILES | TEAD-YAP inh | MITF inh | FBW7 activator | GPR151 activ | MITF confirm | AlphaScreen intf2 | others
COc1cccc(CC2=NOC(C(=O)NCc3cnn(-c4ccc(F)cc4)c3)C2)c1 (centres undefined) | -40.8 | 4.9 | -0.1 | -0.2 | . | .
Cc1ccc(C)c(NCC(O)CN2c3ccccc3Sc3ccccc32)c1 (centres undefined) | 6.4 | 73.4* | -0.1 | 0.5 | 1.1 | 2.9
COc1cc(CN2CCC(C)CC2)c([N+](=O)[O-])cc1OC | -0.5 | -5.8 | 0.1 | -0.2 | . | .
CC1CCCN(C(=O)c2cccc(Cl)c2)C1 (centres undefined) | -2.0 | -2.5 | 0.3 | 1.2 | . | .
O=C1CCCC2=C1C(c1ccc(F)c(Oc3ccccc3)c1)Nc1ccc(C(=O)c3ccccc3)cc1N2 (centres undefined) | 8.3 | 2.3 | -0.1 | 1.6 | . | .
C/C=C/c1ccc(OCCOCCN2CCCC(C)C2)c(OC)c1 (centres undefined) | 4.9 | 52.9* | -0.3 | -0.7 | 3.6 | -1.2
CCOC(=O)c1ccc(N=Cc2c(O)n(CC)c(=S)[nH]c2=O)cc1 | -11.1 | 1.9 | -0.2 | -0.3 | . | .
COc1ccc(NC(=O)CC2S/C(=N/N=C3\CSC(=O)N3)NC2=O)cc1 (centres undefined) | 3.5 | 82.5* | -2.2 | -2.2 | 61.6* | 100.3*
COc1cccc(CN2CCN(C3CCCC(C)C3)CC2)c1OC (centres undefined) | 7.4 | 69.8* | -0.1 | -0.9 | 11.8 | 17.4
Cc1nc2cc(NCc3ccc(Br)cc3)ccc2n1C | -58.8 | -6.8 | 0.0 | -2.9 | . | .
CN1C/C(=C/c2ccco2)C(=O)/C(=C/c2ccco2)C1 | 2.8 | 27.5 | -0.1 | 0.4 | . | .
COc1ccc(OC)c(CN2CCC(C(=O)NCC3CCCO3)CC2)c1 (centres undefined) | 8.1 | 54.2* | 0.1 | -0.8 | -7.4 | -0.3
CCS(=O)(=O)N1CCN(CC(=O)NC2CCCCC2)CC1 | 0.0 | 54.5* | -0.1 | 3.0 | 10.3 | 8.0
Cc1ccc(C)c(OCCCCNCCO)c1C | 1.4 | 55.5* | -0.1 | -0.5 | -13.4 | -3.1
COc1cccc(C(=O)N2CCN(Cc3ccc(OC)cc3OC)CC2)c1 | 6.1 | 52.6* | 0.7 | 0.0 | -1.8 | -2.7
CC1CN(Cc2ccccc2[N+](=O)[O-])CC(C)O1 (centres undefined) | -0.6 | 39.5 | -0.3 | -0.9 | . | .
COc1cc(OC)c(OC)cc1CN1CCN(C2CCC(C)CC2)CC1 (centres undefined) | -3.1 | 72.1* | -0.3 | -2.0 | 0.6 | -1.4
O=C(O)c1ccc(-n2cccc2)cc1Cl | 0.4 | 79.2* | -0.4 | -0.2 | 74.9* | 12.1 | AS interf DR=>6.48
c1ccc(-c2ccccc2OCCCN2CCNCC2)cc1 | -1.5 | 64.3* | -0.2 | -0.7 | -2.1 | 10.0
Cc1csc(-c2cc3ccccc3oc2=O)n1 | -25.4 | 66.7* | 0.1 | -7.2 | 12.9 | 10.3
CCN1C(=O)/C(=C2/C=CC=CN2C)SC1=Nc1ccc(Cl)cc1 | -2.1 | 7.7 | -0.2 | 0.6 | . | .
CC1(C)CC(=O)C2=C(C1)Nc1ccccc1NC2c1cc(Br)ccc1O (centres undefined) | 12.3 | 8.0 | 0.1 | -0.4 | . | .
Fc1ccc(CN2CCN(Cc3cccc(Oc4ccccc4)c3)CC2)cc1 | 6.1 | 68.2* | -0.2 | 0.5 | 6.2 | 10.6
O=[N+]([O-])c1ccc(S(=O)(=O)Nc2ccc(-c3cn4cccnc4n3)cc2)cc1 | 5.1 | 20.1 | 0.7 | -1.5 | . | .
COc1ccccc1NC(C)C(=O)N/N=C/c1cccc(OC)c1O (centres undefined) | 16.3 | 21.5 | -0.1 | 0.5 | . | .
SMILES | TEAD-YAP inh | MITF inh | FBW7 activator | GPR151 activ | MITF confirm | AlphaScreen intf2 | others
CCN(CC)S(=O)(=O)c1ccc2c(c1)c(=O)c(C(=O)N(C)CC(OC)OC)cn2C | 6.3 | 11.0 | 0.0 | 0.1 | . | .
COc1ccc(CN2CCN(Cc3ccc(OC)c(OC)c3)CC2)cc1 | 17.9 | 74.2* | 0.2 | -0.4 | -7.9 | -2.2
COc1ccc(-c2nnc3ccc(SCC(=O)Nc4ccc(C)cc4)nn23)cc1 | -1.2 | 6.4 | 0.1 | -0.3 | . | .
C[C@@H]1C[C@@H](CC(=O)NCC2Cc3cccc(-c4cncc(C(N)=O)c4)c3O2)NC(=S)N1 (some centres undefined) | 21.0 | 1.1 | -0.1 | 1.7 | . | .
COc1ccc(-n2nc(C(=O)NCC(=O)N3CCCC3)c3ccccc3c2=O)cc1 | -2.3 | 7.4 | 0.1 | 0.3 | . | .
CC1CC(C)CN(C(=O)c2cccc3ccccc23)C1 (centres undefined) | -0.7 | 6.9 | 0.4 | -0.8 | . | .
CCOc1ccccc1N1CCN(Cc2ccoc2)CC1 | 2.2 | 52.5* | 0.2 | 0.2 | 4.1 | -1.9
COc1cc2c(cc1/C=C1/C(C)=C(C#N)c3nc(N)c(C#N)c(C)c31)OCO2 | -5.6 | -15.7 | -0.1 | 0.9 | . | .
Cc1ccc(CN2CCN(c3ccc([N+](=O)[O-])cc3)CC2)s1 | 2.1 | 70.3* | 0.6 | 0.0 | -3.0 | 2.7
CCC(CC)CN1CCc2nnc(CNC(=O)C3CCC(=O)N3)n2CC1 (centres undefined) | -0.3 | 78.5* | 0.0 | 0.4 | 0.5 | 2.5
COc1ccccc1-n1c(N)c(C(=O)NCCc2ccccc2)sc1=S | -27.6 | -0.5 | -0.2 | 1.9 | . | .
Fc1ccc(-c2cc(NCCCn3ccnc3)nc(-c3ccccn3)n2)cc1 | 4.9 | 55.8* | -1.0 | -0.8 | 23.6 | 61.9*
CCCN1CCCc2cc(CCNS(C)(=O)=O)ccc21 | -1.1 | 50.6* | -0.1 | -1.5 | -9.3 | -0.9
CC(=O)Nc1ccc(C2=N/C(=C/c3cccc([N+](=O)[O-])c3)C(=O)O2)cc1 | -1.5 | 57.6* | 0.4 | -0.5 | 4.9 | -10.6
CCOc1ccccc1NC(=O)CN1CCN(CC(=O)Nc2ccc(F)cc2)CC1 | -0.6 | -0.4 | -0.2 | 0.3 | . | .
COc1cn(CC(=O)Nc2cccc(C)c2)c(CSc2ncccn2)cc1=O | -5.4 | 8.5 | 0.1 | 1.6 | . | .
O=C(CNCc1ccc2c(c1)OCO2)Nc1ccccc1F | 0.8 | 64.4* | 0.0 | 0.4 | 4.3 | 16.3
CC1CCC(N2CCN(Cc3ccccn3)CC2)CC1 (centres undefined) | 11.9 | 63.6* | 0.6 | -1.5 | 0.5 | 3.4
FC(F)(F)c1ccc(CN2CCN(Cc3cccnc3)CC2)cc1 | -13.4 | 80.8* | -0.2 | 1.1 | -6.5 | -6.5
O=S(=O)(c1cc(Br)ccc1Br)N1CCN(Cc2ccccc2)CC1 | 3.8 | 8.1 | 0.4 | -1.7 | . | .
CCSc1nnc(NC(=O)c2c(-c3ccccc3Cl)noc2C)s1 | 6.4 | 114.1* | 0.4 | -0.9 | 25.1 | 11.7
CCCCCOc1ccc(NC(=O)c2c(C)cc(C)cc2C)cc1 | -23.1 | 13.7 | 0.0 | 0.1 | . | .
